Bioassay records (PubChem)
Rows were chosen to be rich in hits. Some 3.1% of all compounds tested hit in one or more screens of this group.
FGF22 binding: binders of human FGF22 protein, primary screen, FGF22 synaptogenesis inhibitor project, biophysical, thermal shift, single point; recombinant FGF22 thermal shift, SYPRO orange fluorescence; percent of sucrose octasulfate shift, DMSO zero; Fibroblast growth factor 22 (Homo sapiens), Q9HCT0; 1.5% of 340,000 active; activity (Tm shift, normalised), % at 9.99 µM;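 active means mean Tm shift, scaled 0 neutral to 100 positive control, at about 1.3% or above, every replicate too, limit read from the data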
Casp6 inh: human caspase-6 inhibitors, primary screen, biochemical, VEID-R110 fluorescence, single point, set 2. P55212. purified caspase-6, Z-VEID-R110 cleavage fluorescence. inhibition, % at 12.5 µM. 0.53% of 350,000 active. AID 686996, 2013;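 active means mean inhibition across replicates at least about 35%, with every replicate also reaching that limit, limit read from the data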;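 further: 0% = median of neutral control wells and 100% = no fluorescence left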
Target sequence (P55212 24-179 limits assumed): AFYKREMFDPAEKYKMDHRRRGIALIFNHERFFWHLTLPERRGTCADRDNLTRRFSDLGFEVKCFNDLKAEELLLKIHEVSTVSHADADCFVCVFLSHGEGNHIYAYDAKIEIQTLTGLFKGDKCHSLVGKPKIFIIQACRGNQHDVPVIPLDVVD
Target sequence (P55212 194-293 limits assumed): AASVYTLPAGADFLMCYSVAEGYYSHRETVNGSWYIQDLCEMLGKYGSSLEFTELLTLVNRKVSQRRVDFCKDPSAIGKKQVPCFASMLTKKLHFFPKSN
ERAP1 HTS inh: human ERAP1 aminopeptidase inhibitors, primary screen, biochemical, single point, plate reader; Endoplasmic reticulum aminopeptidase 1 (Homo sapiens), Q9NZ08; recombinant ERAP1, Leu-AMC fluorescence, 60 min; inhibition, % at 10.7 µM; 0.15% of 340,000 active;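 active means mean replicate inhibition of at least 30%, or all replicates individually reaching that 30% level; inactive means mean below 30% and not every replicate reaching it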;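 further: 0% = neutral control wells and 100% = L-leucinethiol positive control wells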
SIRT5 block: SIRT5 desuccinylase inhibitors, primary screen, biochemical, fluorescence imaging, single point, set 5. Purified SirT5, succinyl-peptide AMC, trypsin-coupled fluorescence. 1.1% of 330,000 active. NAD-dependent protein deacylase sirtuin-5, mitochondrial (Homo sapiens), Q9NXA8. inhibition, % at 15 µM; in the data active means inhibition above about 15%
Target sequence (Q9NXA8 whole entry, looked up): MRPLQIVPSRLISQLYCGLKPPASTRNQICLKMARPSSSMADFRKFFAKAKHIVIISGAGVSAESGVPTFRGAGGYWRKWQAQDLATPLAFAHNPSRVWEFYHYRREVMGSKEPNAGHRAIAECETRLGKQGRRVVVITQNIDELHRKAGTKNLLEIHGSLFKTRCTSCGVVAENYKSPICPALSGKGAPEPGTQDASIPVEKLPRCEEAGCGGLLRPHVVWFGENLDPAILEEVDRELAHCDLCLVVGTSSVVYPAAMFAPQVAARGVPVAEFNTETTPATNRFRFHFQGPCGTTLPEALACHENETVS
* hit, by the source's call; nt = no result shown.

SMILES | FGF22 binding | Casp6 inh | ERAP1 HTS inh | SIRT5 block
COc1cc(/C=N/NC(=O)c2ccc(O)cc2)ccc1Oc1ccc([N+](=O)[O-])cn1 | 44* | -4 | 3 | -1
CN1CCN(C(=O)/C(=C\c2cccs2)NC(=O)c2ccccc2)CC1 | 27* | -3 | -3 | -3
CC(C)CNC(=O)C1(C)CCCN1C(=O)Cc1cccc2ccccc12 (stereo not given) | 0 | 54* | -5 | nt
COC(=O)C[C@@H]1CC[C@@H]2[C@H](COc3ccc(NC(=O)c4ccc(OC)cc4)cc3C(=O)N2C)O1 | nt | -2 | 5 | 0
CCc1ccc(N2CCN(CCNC(=O)Nc3ccc(OC)cc3)CC2)cc1 | 0 | -1 | -3 | -2
Cc1ccc(S(=O)(=O)Nc2ccc3c(c2)C(=O)N([C@H](C)CO)C[C@H](C)[C@H](CN(C)C(=O)NC2CCCCC2)OCCCC[C@@H](C)O3)cc1 | 0 | 1 | -1 | 4
COCCN(C(=O)COC(=O)/C=C/c1ccc(C)o1)c1c(N)n(Cc2ccccc2)c(=O)[nH]c1=O | 0 | 4 | 4 | 0
CCc1noc(C)c1C(=O)NNC(=O)COc1ccc(C)cc1 | 0 | 2 | 0 | 15*
CCCCN(C(=O)c1cccc(N2C(=O)c3ccccc3C2=O)c1)c1c(N)n(CC(C)C)c(=O)[nH]c1=O | 0 | 2 | -5 | -2
Cc1ccccc1OCC(O)CN1CCN(CC(O)COc2ccccc2C)CC1 (stereo not given) | 0 | -2 | 2 | 30*
NS(=O)(=O)c1ccc(NC(=O)/C=C/c2ccco2)cc1 | 1 | 54* | 0 | 5
C/C(=N\NC(=O)COc1ccccc1)c1ccc(O)cc1 | 43 | 3 | 2 | -5
COC(=O)Cc1cc(=O)[nH]c(/N=C(\N)Nc2cccc(C)c2)n1 | 43* | -2 | 0 | -4
Cc1noc(C)c1NC(=O)N(C)C[C@@H]1OCCCC[C@H](C)Oc2ccc(NS(C)(=O)=O)cc2C(=O)N([C@@H](C)CO)C[C@@H]1C | 0 | nt | nt | nt
Cc1[nH]c2ccccc2c1/C=N/NC(=O)CNC(=O)COc1ccccc1 | 0 | 12 | 0 | 113*
COc1ccccc1/C=C/C1=NC(=C\C=C/c2ccccc2)/C(=O)O1 | 1 | 21 | 5 | 21*
COc1ccc(NC(=O)COC(=O)/C=C/c2ccccc2[N+](=O)[O-])cc1OC | 0 | 1 | -8 | 10
CCc1nnc(NC(=O)c2cc(S(=O)(=O)N3CCOCC3)ccc2N2CCCCC2)s1 | 0 | 18 | 56* | -1
O=C(N[C@H]1C=C[C@H](CC(=O)N2CCc3ccccc3C2)O[C@@H]1CO)C1CCC1 | 1 | -3 | 2 | -1
CC(C)C(=O)N=C1SC2CS(=O)(=O)CC2N1Cc1ccc(Cl)cc1 (stereo not given) | 0 | -3 | nt | -1
CCCN(C)C[C@H]1Oc2ncc(-c3cccc(C#N)c3)cc2C(=O)N([C@H](C)CO)C[C@H]1C | 0 | -5 | 0 | -3
CCCN1CCC(=O)N([C@H](CSc2ccc(OC)cc2)c2ccccc2)CC1 | 0 | -5 | 0 | 21*
CCCC#Cc1ccc([C@H]2[C@H]3CN(C(=O)c4ccc(F)cc4)CC(=O)N3[C@H]2CO)cc1 | nt | 4 | 0 | 0
CC(C)CC#Cc1ccc2c(c1)O[C@H](CN(C)C(=O)c1cccc(F)c1)[C@@H](C)CN([C@H](C)CO)S2(=O)=O | -1 | 5 | 1 | 22*
COc1ccc(NC(=O)Nc2ccc3c(c2)[C@H]2C[C@H](CC(=O)N4CCN(C)CC4)O[C@H](CO)[C@H]2O3)cc1 | 0 | 14 | 0 | 2
SMILES | FGF22 binding | Casp6 inh | ERAP1 HTS inh | SIRT5 block
CN(C)S(=O)(=O)c1ccc(Cl)c(NC(=O)CN2CCC(Cc3ccccc3)CC2)c1 | -1 | 1 | -1 | -1
Cc1cc2ccccc2nc1SCC(=O)NC1CCCCC1 | 0 | 2 | -5 | 0
Cc1ccc(S(=O)(=O)c2cc(Nc3ccccc3)ccc2O)cc1 | -1 | 15 | 1 | nt
O=C(CSc1nnc2ccccn12)NNC(=O)c1ccc(Cl)cc1 | 0 | -1 | 0 | -3
O=C(C[C@@H]1C[C@H]2c3cc(NC(=O)c4ccc5c(c4)OCO5)ccc3O[C@H]2[C@H](CO)O1)NCc1ccc(Oc2ccccc2)cc1 | 0 | 2 | 1 | 22*
C[C@@H]1CN([C@H](C)CO)C(=O)c2cc(NC(=O)Nc3ccc(C(F)(F)F)cc3)ccc2O[C@@H]1CN(C)Cc1ccc(C(=O)Nc2ccccc2N)cc1 | 0 | -3 | 1 | 1
CO[C@@H]1CN(C)C(=O)c2ccc(NC(=O)c3nc4ccccc4s3)cc2OC[C@@H](C)N(Cc2cccnc2)C[C@H]1C | nt | nt | nt | 102*
N#C[C@H]1[C@H](c2ccccc2C2=CCCCC2)[C@H](CO)N1C(=O)C1CCOCC1 | 0 | nt | nt | 17*
OCCN(Cc1cccnc1)Cc1ccccn1 | 0 | -7 | 3 | -1
CO[C@@H]1CN(C)C(=O)c2ccc(NC(=O)NC(C)C)cc2OC[C@@H](C)N(Cc2ccccc2)C[C@H]1C | 0 | 1 | 2 | 0
Cc1c(NC(=O)COC(=O)C23CC4CC(CC(O)(C4)C2)C3)c(=O)n(-c2ccccc2)n1C | 44* | 2 | -2 | -4
Cc1ccc(S(=O)(=O)Nc2ccc3c(c2)CC(=O)N([C@@H](C)CO)C[C@@H](C)[C@@H](CN(C)Cc2ccc(Oc4ccccc4)cc2)O3)cc1 | -1 | 1 | -1 | 18*
CNC(=O)c1ccc(NC(=O)/C=C/c2cccc(F)c2)cc1 | 44* | 0 | 1 | -6
CC1CCN(C(=O)Cn2cc(C(F)(F)F)ccc2=O)c2ccccc2S1 (stereo not given) | 0 | 70* | 2 | -1
COc1ccc(C(=O)NCC2COc3ccccc3O2)cc1S(=O)(=O)N1CCOCC1 (stereo not given) | 0 | -1 | -3 | -2
O=C(COC(=O)Cc1c(F)cccc1Cl)Nc1ccc2[nH]c(=O)[nH]c2c1 | 0 | 2 | 2 | 15*
C[C@@H]1CN([C@H](C)CO)C(=O)c2cc(NS(=O)(=O)c3ccc(Cl)cc3)ccc2O[C@@H](C)CCCCO[C@H]1CN(C)S(=O)(=O)c1ccccc1 | nt | 3 | -1 | 19*
COc1cccc(/C=C(\C#N)c2nc3ccccc3[nH]2)c1OCC(=O)O | 0 | 2 | -4 | 102*
COc1cc2c3c(c1OC)C1(C=CC(=NNC(N)=O)C=C1)CC3N(C(C)=O)CC2 (stereo not given) | 43* | 0 | -4 | 0
